Compound activity: PubChem, National Center for Advancing Translational Sciences (NCATS)
A selection: hits, their analogues and other compounds. The true share with any hit is near 5%.
VACV mCherry inh = vaccinia inhibition (mCherry reporter) | Vaccinia virus mCherry reporter infection, fluorescence | Potency, µM (doses to about 36.5 µM), hits mostly inhibitors | 310,000 tested, 0.63% active; calls by dose curve; tested in A549 cells; also: nearly all actives have a fitted effect of over 35% in size
LmPK inh = LmPK (Leishmania mexicana) enzyme inhibition. Q27686. purified LmPK, Kinase-Glo ATP luminescence, 1 h. 290,000 tested, 0.37% active. Potency, µM (highest dose often 57.5 µM), hits mostly inhibitors
Target sequence (Q27686 whole entry, looked up): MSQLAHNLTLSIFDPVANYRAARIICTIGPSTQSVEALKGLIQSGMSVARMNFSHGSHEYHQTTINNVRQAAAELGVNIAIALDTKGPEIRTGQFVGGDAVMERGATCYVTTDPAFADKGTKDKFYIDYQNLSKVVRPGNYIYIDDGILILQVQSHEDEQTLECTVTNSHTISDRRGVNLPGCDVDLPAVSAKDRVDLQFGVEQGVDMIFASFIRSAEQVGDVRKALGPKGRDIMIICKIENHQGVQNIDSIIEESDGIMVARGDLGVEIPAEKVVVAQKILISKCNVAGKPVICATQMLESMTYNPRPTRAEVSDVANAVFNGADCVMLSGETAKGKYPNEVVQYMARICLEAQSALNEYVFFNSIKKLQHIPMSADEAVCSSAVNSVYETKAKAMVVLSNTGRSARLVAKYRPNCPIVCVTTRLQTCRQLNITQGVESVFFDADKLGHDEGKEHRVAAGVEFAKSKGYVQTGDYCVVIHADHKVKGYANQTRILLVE
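Pyruvate kinase activity monitored as ATP production (luciferase luminescence). Conditions: 0.1 nM enzyme, 0.5 mM PEP, 0.1 mM ADP, 1 h, RT; normalized against uninhibited and no-enzyme wells.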
Tb PYK inh = inhibitors of Trypanosoma brucei pyruvate kinase | TbPYK enzyme, Kinase-Glo Plus ATP luminescence, 45 min | Potency, µM (highest dose often 76.8 µM), hits mostly inhibitors | 410,000 tested, 0.12% active | AID 624173; also: nearly all actives have a fitted effect of over 50% in size
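Assay buffer: 50 mM TEA pH 7.2, 100 mM KCl, 10 mM MgCl2, 0.05% BSA, 0.01% Tween-20. Pyruvate kinase from T. brucei plus substrate met compound, then ADP (130 uM final). Luminescence was read post 45 min RT.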
HCMV inh = inhibitors of human cytomegalovirus; activity change, negative = inhibition, % at 57.5 µM; HFF cells, HCMV-luciferase reporter, 72 h; hits give low values; AID 1259415; 410,000 tested, 4.5% active; in the data active = activity change below about -60%; inconclusive = no clear call, values can overlap the other calls; inactive = above about -39%
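Cell-based, HFFs, 1000 cells/well, 16 h 37C; cpds in DMSO + HCMV-luc, MOI 1 PFU/cell; 72 h 37C; OneGlo luminescence after 5 min RT; norm. to buffer vs Salinomycin 10uM.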
Vaccinia Venus = vaccinia inhibition (Venus reporter) | Vaccinia virus Venus reporter expression, fluorescence | Potency, µM (highest dose often 36.5 µM), most hits filed as inhibitors | 330,000 tested, 0.46% active | AID 720580; calls by dose curve; tested in A549 cells; also: nearly all actives have a fitted effect of over 30% in size
Of the large screens only hits and unclear results are named; the others gave an inactive call; ! = not active in a repeat. Unless noted, calls follow the shape of the dose curve; as a rule, active = well fitted curve in the direction sought with a large enough effect; inconclusive = small, poorly fitted or top-dose-only effect, or another doubt; inactive = no such curve, though single readings can be large; an effect the other way counts as inactive or inconclusive.

O=C(O)CC(CNS(=O)(=O)c1ccccc1)c1ccccc1 (stereo not given)	HCMV inh -75
CCOC(=O)CC(=O)CSc1nc2ccc(C)cc2cc1C#N	LmPK inh 20µM, Tb PYK inh inconclusive
Cn1c(CCNC(=O)c2cccs2)nnc1SCC(=O)N1CCN(c2ccccc2)CC1	none (no result: VACV mCherry inh, HCMV inh, Vaccinia Venus)
CCOCCCNC(=O)C(Cc1ccccc1)NS(=O)(=O)c1cccc2nsnc12 (stereo not given)	none (no result: VACV mCherry inh, Vaccinia Venus)
COc1ccc(NS(=O)(=O)c2ccc3c(c2)CCN3C(=O)C2CC2)cc1OC	none (no result: LmPK inh)
CC(C)(C)OC(=O)C[C@H]1C/C=C\C[C@H](CC(=O)NCCO)C(=O)N2CCC[C@@H]2COC1=O	HCMV inh -60 (no result: LmPK inh)
CC(C)Cn1cc(NC(=O)NCc2ccccc2)c2ccccc2c1=O	none (no result: LmPK inh)
Cc1ccc(S(=O)(=O)N2CCN(C(=O)CN(Cc3ccco3)Cc3cccs3)CC2)cc1	none (no result: LmPK inh)
CC(C)C[C@@H](CN1CCC[C@H]1CN1C(=O)C(=O)NC[C@@H]1Cc1ccccc1)N1C[C@H](Cc2ccc(O)cc2)N(CC2CCCCCC2)C(=O)C1=O	VACV mCherry inh inconclusive, HCMV inh -103, Vaccinia Venus inconclusive (no result: LmPK inh)
COc1ccc2sc(-c3ccccc3OC)c(-c3ccc(OCCN(C)C)cc3)c2c1	none (no result: LmPK inh)
c1ccc(Nc2nc3ccccc3o2)cc1	LmPK inh 16µM
Cc1nn(C)c(C)c1/C=N/NC(=O)C(C)(C)Oc1ccc(Cl)cc1	none (no result: VACV mCherry inh, Vaccinia Venus)
O=S(=O)(c1ccc(F)cc1)N1CCN(CC2CC3C=CC2C3)CC1 (stereo not given)	none
Fc1ccc(-n2nnc(-c3ccccc3Cl)n2)cc1	none
COc1ccccc1NC(=O)CN1C(=O)C(C)SC(C)C1=O (stereo not given)	none
Cc1nc2ccc(F)cc2cc1C(=O)Nc1ccc(Cl)c(Cl)c1	HCMV inh -61
COc1ccc(-c2c3c([nH]c(=S)c2C#N)CCC3)cc1	Tb PYK inh 12.6µM
CCN(CCCNC(=O)c1ccc(Sc2ccc(Cl)cc2)c(NC(C)=O)c1)c1ccccc1	none (no result: LmPK inh)
COc1ccccc1NC(=O)c1ccc(C(=O)Nc2ccccc2OC)nc1	none
O=C1CN(C(=O)COC(=O)c2ccc([N+](=O)[O-])s2)c2ccccc2N1	VACV mCherry inh inconclusive, Vaccinia Venus inconclusive (no result: LmPK inh, HCMV inh)
CCNc1ncc2nc(-c3cc(F)cc(F)c3)c(=O)n(-c3ccc(OC)cc3)c2n1	none (no result: VACV mCherry inh, LmPK inh, HCMV inh, Vaccinia Venus)
COc1ccc(OC)c(/C=C/c2[nH]c(=O)[nH]c(=O)c2[N+](=O)[O-])c1	none
C/C=C/C(=O)OCC(=O)Nc1cc(OC)c([N+](=O)[O-])cc1C	VACV mCherry inh 5.6µM, Vaccinia Venus 7.9µM
N#Cc1c(-c2cccnc2)c2c([nH]c1=S)CCCC2	Tb PYK inh inconclusive (no result: VACV mCherry inh)
CCOc1ccc2oc(-c3ccccc3)c(C(=O)N(C)C)c2c1	HCMV inh -62
Cc1cccc(NC2=NC(C)(C)N=C(N)N2)c1	VACV mCherry inh inconclusive, HCMV inh -98, Vaccinia Venus 1µM
COc1ccc(-c2cnc(C(O)c3ccccc3)[nH]2)cc1 (stereo not given)	none (no result: LmPK inh)
COc1cc2c(cc1OC)-c1c3c(cc4c1[C@@H](C2)N(C)CC4)OCO3	VACV mCherry inh inconclusive, HCMV inh -76
O=C1NC[C@H](CCCCN2C[C@H](Cc3ccc(O)cc3)N(CC3CCCCC3)C(=O)C2=O)N(Cc2ccccc2)C1=O	HCMV inh -75 (no result: LmPK inh)
COc1ccc(CNCCC(c2ccccc2)c2ccc(OC(C)C)cc2)cc1OC (stereo not given)	VACV mCherry inh inconclusive
COC(=O)CN1C(=O)S/C(=C/c2ccc(N3CCCCC3)o2)C1=O	HCMV inh -104 (no result: VACV mCherry inh, Vaccinia Venus)
COc1cc2c(cc1O)C(Cc1ccc(O)cc1)NCC2 (stereo not given)	none
Cc1nn(C(C)(C)C)c(C)c1/C=N/OC(=O)Nc1ccc(Cl)cc1	HCMV inh -101
COc1cccc(NS(=O)(=O)c2ccc3c(c2)CCCN3C(C)=O)c1	HCMV inh -60
O=C(NC1CCCCC1)C1CN(S(=O)(=O)c2ccccc2)CCN1S(=O)(=O)c1ccccc1 (stereo not given)	none (no result: VACV mCherry inh, Vaccinia Venus)
COc1ccccc1CNC(=O)CN1C(=O)COc2ccc(S(=O)(=O)N3CCC(C)CC3)cc21	none (no result: LmPK inh)
O=C(CCSc1ccccc1)NNC(=O)c1ccccc1F	none (no result: LmPK inh)
CC(C)Cn1c(C(C)C)nc([N+](=O)[O-])c1Sc1ccc(Cl)cn1	none (no result: VACV mCherry inh, Vaccinia Venus)
C[C@H](CO)N1C[C@H](C)[C@@H](CN(C)C(=O)Nc2cccc(C(F)(F)F)c2)OCc2cn(nn2)CCCC1=O	none (no result: VACV mCherry inh, LmPK inh, Tb PYK inh, Vaccinia Venus)
COc1ccc(N(CC(=O)N2CCN(c3ccc(Cl)cc3)CC2)S(=O)(=O)c2c(C)n[nH]c2C)cc1	HCMV inh -73
Fc1cccc(-c2oncc2-c2nnnn2-c2ccc(Cl)cc2)c1	HCMV inh -66.9 (no result: VACV mCherry inh, Vaccinia Venus)
Cc1ccc(-c2csc(NC(=O)Cc3ccc(F)cc3)n2)o1	Tb PYK inh inconclusive
Cc1nc2ccccc2n1CC(=O)NC(C)C1CC2CCC1C2 (stereo not given)	HCMV inh -64.8
COc1ccc(OC)c(-c2c3c([nH]c(=S)c2C#N)CCCC3)c1	Tb PYK inh inconclusive
OC(c1ccccc1)c1ncc(-c2ccc(Oc3ccccc3)cc2)[nH]1 (stereo not given)	VACV mCherry inh 16µM, Vaccinia Venus inconclusive (no result: LmPK inh)
C=CCn1c(-c2cc3c(s2)CCC(CC)C3)n[nH]c1=S (stereo not given)	Tb PYK inh inconclusive, HCMV inh inconclusive
O=C(OCc1c(-c2ccccc2)ncc2ccccc12)c1cccs1	Vaccinia Venus inconclusive (no result: LmPK inh)
COc1ccccc1Cc1c(-c2ccccc2)nc2ccc(C)cn12	none (no result: VACV mCherry inh, LmPK inh, Tb PYK inh, Vaccinia Venus)
CC(C)(C)C(=O)CSc1nc2ccsc2c(=O)n1Cc1ccccc1F	HCMV inh inconclusive (no result: LmPK inh)
CC(C)C(=O)Nc1cccc(NC(=S)NC(=O)c2ccc(Cl)cc2)c1	HCMV inh -73 (no result: VACV mCherry inh, Vaccinia Venus)
Nc1ncnc2c1[nH]c(=O)n2C1OC(CO)C(O)C1O (stereo not given)	none (no result: LmPK inh, Tb PYK inh, HCMV inh)
Cc1ccc(NC(=O)C(OC(=O)c2cc(C)oc2C)c2ccccc2)cc1 (stereo not given)	HCMV inh -61
Cc1cc(OCC(=O)NC2CC2)c2c(C)cc(=O)oc2c1	none (no result: VACV mCherry inh, HCMV inh, Vaccinia Venus)
Clc1ccc(NNc2ccnc3cc(Cl)ccc23)cc1	HCMV inh -69 (no result: VACV mCherry inh, Vaccinia Venus)
O=C(N/N=C1\CCc2ccccc21)c1ccccc1O	LmPK inh 13µM
COc1cc(-c2nc(SCC(=O)Nc3ccc(C)cc3)c(-c3ccc(F)cc3)[nH]2)cc(OC)c1OC	HCMV inh -61, Vaccinia Venus inconclusive (no result: LmPK inh)
O=C(NCC1CCCCN1)c1cc(OCC(F)(F)F)ccc1OCC(F)(F)F (stereo not given)	VACV mCherry inh 35µM!, Vaccinia Venus 10µM!
COc1ccc(/C=[N+](\[O-])C2N(c3ccccc3)C(=S)SC2(C)C)cc1OC (stereo not given)	none
CCCc1c(C(=O)Nc2ccc(C(F)(F)F)cc2)cnn1-c1ccccc1	none (no result: VACV mCherry inh, Vaccinia Venus)
Cc1cc(=O)n(Cc2ccccc2)c2ccccc12	HCMV inh inconclusive (no result: VACV mCherry inh, Vaccinia Venus)
O=[N+]([O-])c1cccc(-c2nc(-c3ccccn3)no2)c1	LmPK inh inconclusive (no result: VACV mCherry inh, Vaccinia Venus)
CCN(CC)CCNc1ccnc2cc(Cl)ccc12	none (no result: VACV mCherry inh, Vaccinia Venus)
COc1ccc(N(CC(=O)N2CCN(c3cccc(C)c3C)CC2)S(=O)(=O)c2c(C)noc2C)cc1	HCMV inh -65!
